Where “and” joins values, the source holds several entries; their conditions need not be identical. Equal values may be shown once. Results filed as inconclusive are left out. A number with no mark means an inactive call. Calls of active or inactive are those of the source. How the calls were made is not given here.
On the % scale 0 is the no-effect control and ±100 the full control effect; potency means the concentration at half of the fitted maximal effect.

This test can be described thus: qHTS assay to identify small molecule antagonists of the estrogen related receptor signaling pathway with the pleiotropic PPARgamma coactivator (PGC) from Tox21 10K library (AID 1224841). Further: actives are mostly falling curves and most rising ones were filed inactive; nearly all actives have a fitted effect of over 50% in size. The following applies: PGC/ERR reporter cell line, ONE-Glo luciferase, 18 h; series mostly up to 92.4 µM; activity, negative = inhibition: at the top concentration. The source says: U.S. Tox21 Program National Center for Advancing Translational Sciences [NCATS] NIH Chemical Genomics Center [NCGC] U.S. Environmental Protection Agency [EPA] National Institutes of Environmental Health Sciences [NIEHS] National Toxicology Program [NTP] U.S. Food and Drug Administration [FDA] Tox21 Assay Overview: Estrogen related receptors (ERRs), the first orphan nuclear receptors discovered, play an important role in the control of cellular energy metabolism. ERRs are required for high-energy production in response to the environmental challenges. The pleiotropic PPARgamma coactivator (PGC) is a major partner of ERR and a key regulator in energy homeostasis. Together they have been implicated in the etiology of metabolic disorders such as Type 2 diabetes and metabolic syndrome. ERR-alpha was also identified as an adverse marker for breast cancer progression; ERR-alpha-positive tumors have a poor prognosis. To screen and to identify environmental compounds that perturb the ERR and PGC/ERR signaling pathways could provide valuable information for potential therapeutic or preventive measures in the treatment of metabolic disease. For identifying PGC/ERR antagonists, PGC/ERR cell line (provided by NTP) has been used to screen Tox21 10K library.
Tox21 Assay Protocol Summary: The PGC/ERR cells were dispensed at 2,000 cells/5 ul/well in 1536-well white plates using a Multidrop dispenser. After the assay plates were incubated at a 37 C/5% CO2 incubator for 6 hours, 23 nL of compounds dissolved in DMSO, positive and negative controls or DMSO only was transferred to the assay plate by a pin tool. The plates were incubated at 37 C for 18 hours. 4 ul/well of One-Glo reagent was added into the assay plates using a Flying Reagent Dispenser. After 30-minute incubation at room temperature, the luminescence intensity in the plates was measured using a ViewLux plate reader.
For orientation: Quantitative high-throughput screening tests each substance at several concentrations.
Regarding `Cc1cc(C)cc(OP(=O)(Oc2cc(C)cc(C)c2)Oc2cc(C)cc(C)c2)c1`, the “activity, negative = inhibition” value is -1.06%.

As for `CC1(c2ccc(Oc3ccccc3)cc2)OC(=O)N(Nc2ccccc2)C1=O` (stereo not given), the Potency was 4.89 µM (active).

As to `C=CC(=O)N(C)C`, the Potency is 27.3 µM (active).

Consider `Oc1cccc(-c2ccccc2)c1`, for which the “activity, negative = inhibition” value is 151%.

Consider `C1CCC2CCCCC2C1` (stereo not given), for which the “activity, negative = inhibition” value is 0.774%.

Regarding `CC(C)(C)c1cc([N+](=O)[O-])cc(C(C)(C)C)c1O`, the Potency was 2.73 µM (active).

In the case of `CCC(C)c1cc(C(C)(C)C)cc(-n2nc3ccccc3n2)c1O` (stereo not given), the “activity, negative = inhibition” value was 46.7% [at 42.5 µM].

Turning to `Cc1ccc(OP(=O)(Oc2ccccc2)Oc2ccccc2)cc1`, the Potency is 24.7 µM (active).

Regarding `N#Cc1c(-c2ccc(Cl)cc2)[nH]c(C(F)(F)F)c1Br`, the Potency was 0.486 µM (active).

Regarding `C=CCC1=C(C)C(OC(=O)C2C(C=C(C)C)C2(C)C)CC1=O` (stereo not given), the Potency is 20.5 µM (active).

Regarding `COc1cccc2c1C(=O)c1c(O)c3c(c(O)c1C2=O)C[C@@](O)(C(=O)CO)CC3OC1CC(N2CCOC(OC)C2)C(O)C(C)O1` (stereo not given in full), the Potency was 0.266 µM (active).

Take `ClC1=C(Cl)C2(Cl)C3C(Cl)C(Cl)CC3C1(Cl)C2(Cl)Cl` (stereo not given): the Potency was 60.9 µM (active) and 43.3 µM (active).

As for `CC[C@H](C)[C@H]1O[C@]2(C=C[C@@H]1C)C[C@@H]1C[C@@H](C/C=C(\C)[C@@H](O[C@H]3C[C@H](OC)[C@@H](O[C@H]4C[C@H](OC)[C@@H](O)[C@H](C)O4)[C@H](C)O3)[C@@H](C)/C=C/C=C3\CO[C@@H]4[C@H](O)C(C)=C[C@@H](C(=O)O1)[C@]34O)O2`, the Potency is 7.2 µM (active).

For `C[C@]12CC[C@H](O)C[C@H]1CC[C@@H]1[C@@H]2C[C@@H](O)[C@]2(C)[C@@H](C3=CC(=O)OC3)CC[C@]12O`, the Potency is 3.86 µM (active).

For `ClCCN1CCOCC1`, the “activity, negative = inhibition” value is -33.1%.

As to `CC(C)(C)C(O)C(Oc1ccc(-c2ccccc2)cc1)n1cncn1` (stereo not given), the Potency was 54.5 µM (active).

Turning to `O=C/C(Cl)=C(/Cl)C(=O)O`, the “activity, negative = inhibition” value was 1.72%.

With `ClC(Cl)=C(c1ccc(Cl)cc1)c1ccc(Cl)cc1`, the Potency result was “inactive”.

Regarding `Clc1ccc(-c2ccc(Cl)c(Cl)c2Cl)c(Cl)c1Cl`, the “activity, negative = inhibition” value is 19.3%.

With `CCCCCCCCCCBr`, the “activity, negative = inhibition” value was 1.3%.

With `COc1cccc(C(=O)CCN[C@@H](C)[C@H](O)c2ccccc2)c1`, the “activity, negative = inhibition” value was -1.89% [at 42.5 µM].

In the case of `FC(F)(F)c1cccc(C2=CCN(CCc3ccc4ccccc4c3)CC2)c1`, the “activity, negative = inhibition” value was 27.7% [at 42.5 µM].

As to `N#CSCSC#N`, the “activity, negative = inhibition” value is -117%.

As for `CCOP(=S)(OCC)OC(Cl)C(Cl)(Cl)Cl` (stereo not given), the “activity, negative = inhibition” value was -5.07%.

On to `COP(=O)(CCC(=O)NCO)OC`, for which the “activity, negative = inhibition” value is 0.721%.

`C[C@H]1O[C@@H](O[C@H]2[C@@H](O)C[C@H](O[C@H]3[C@@H](O)C[C@H](O[C@H]4CC[C@@]5(C)[C@H](CC[C@@H]6[C@@H]5CC[C@]5(C)[C@@H](C7=CC(=O)OC7)CC[C@]65O)C4)O[C@@H]3C)O[C@@H]2C)C[C@H](O)[C@@H]1O`: the Potency was 97.5 nM (active) and 168 nM (active).

Turning to `CCc1ccccc1C`, the “activity, negative = inhibition” value is -11.9%.

With `CCc1nn(C)c(C(=O)NCc2ccc(C(C)(C)C)cc2)c1Cl`, the Potency is 0.0611 µM (active).

Consider `Clc1ccc(C(Cl)(Cl)Cl)c(Cl)c1`, for which the Potency was 61.6 µM (active).

For the compound `C[C@H]1CC[C@@H]2[C@@H](C)[C@H]3[C@H](C[C@H]4[C@@H]5CC=C6CC(O[C@@H]7O[C@H](CO)[C@H](O)[C@H](O[C@@H]8O[C@H](CO)[C@@H](O)[C@H](O)[C@H]8O)[C@H]7O[C@H]7O[C@@H](C)[C@H](O)[C@@H](O)[C@H]7O)CC[C@]6(C)[C@H]5CC[C@]34C)N2C1` (stereo not given in full), the “activity, negative = inhibition” value is 85.5%.

`C[C@@H]1CC[C@@]2(OC1)O[C@H]1[C@@H](O)[C@H]3[C@@H]4CC[C@H]5C[C@@H](O[C@@H]6O[C@H](CO)[C@H](O[C@@H]7O[C@H](CO)[C@@H](O)[C@H](O[C@@H]8OC[C@@H](O)[C@H](O)[C@H]8O)[C@H]7O[C@@H]7O[C@H](CO)[C@@H](O)[C@H](O[C@@H]8O[C@H](CO)[C@@H](O)[C@H](O)[C@H]8O)[C@H]7O)[C@H](O)[C@H]6O)[C@H](O)C[C@]5(C)[C@H]4CC[C@]3(C)[C@H]1[C@@H]2C`: the Potency was 40.9 µM (active).

Take `CCC(C)(C)C(=O)OC1=C(c2ccc(Cl)cc2Cl)C(=O)OC12CCCCC2`: the “activity, negative = inhibition” value is 75.7%.

For the compound `CC(C)CC(C)Nc1ccc(Nc2ccccc2)cc1` (stereo not given), the Potency is 60.1 µM (active).

With `Cl/C=C\CCl`, the “activity, negative = inhibition” value is 47.7%.

With `COC12CC[C@@]3(C[C@@H]1C(C)(O)C(C)(C)C)[C@H]1Cc4ccc(O)c5c4[C@@]3(CCN1CC1CC1)[C@H]2O5` (stereo not given in full), the Potency is 60.7 µM (active).

Turning to `CC[C@H]1C[C@@H]2C[C@H]3c4[nH]c5ccc(OC)cc5c4CCN(C2)[C@@H]13`, the Potency was 53.5 µM (active).

`CSCCCN=C=S`: the “activity, negative = inhibition” value is 6.27%.

`Clc1ccc(C(c2ccccc2Cl)C(Cl)(Cl)Cl)cc1` (stereo not given): the Potency was 61.5 µM (active).

As to `COCC(=O)N(c1c(C)cccc1C)[C@H](C)C(=O)OC`, the “activity, negative = inhibition” value was 34.6%.

`N#CCc1ccc(Cl)cc1`: the “activity, negative = inhibition” value is 31.3%.

Values taken from PubChem BioAssay (Tox21).
